What all share (experiment): peptide microarray binding signal (635 nm), min-max normalized on array (fraction of array maximum); higher = stronger binding
Test [1] concerns the target T1, HaloTag-ATRX ADD domain (163-292).
T1 chain: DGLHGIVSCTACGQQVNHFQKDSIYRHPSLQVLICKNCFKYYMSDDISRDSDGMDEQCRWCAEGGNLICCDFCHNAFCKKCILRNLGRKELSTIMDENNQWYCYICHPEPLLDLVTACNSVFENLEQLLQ
The gist of the method:
(§1)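 Two probe formats were used for 1 h at 4°C: biotin-labelled HaloTag reader fusions (10 nM to 1 μM) with streptavidin-Alexa Fluor 647, and rabbit histone antibodies (1:10,000 to 1:2,000) with anti-rabbit Alexa 647. Both were applied to nitrocellulose arrays of histone 13-mer peptide–cellulose conjugates printed in triplicate with a Cy3 tracer and blocked overnight at 4°C. Signal was read at 635 nm and misprints at 532 nm on an Axon GenePix 4000B. Binding signal is expressed as the triplicate-spot mean intensity, min-max scaled for each library.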

The target of test [2] is HaloTag-ING2 PHD (mouse Ing2 200-280). The gist of the method:
as §1

Test [3] concerns the target anti-H3K4me3 antibody ab8580. The gist of the method: as §1
For test [4], the target named is anti-H3K9me3 antibody ab8898. The gist of the method: as §1
Setting [5] is: peptide region: H4 8-19, peptide modifications: H4K8ac H4K12ac H4K16ac, binder concentration: 1:2,000 dilution.
Setting [6] is: peptide region: H4 1-13, peptide modifications: H4S1ph H4K8ac, binder concentration: 1:2,000 dilution.
The mark [7] stands for this setting: peptide region: H4 1-13, peptide modifications: H4S1ph H4K8ac, binder concentration: 1:10,000 dilution.
The mark [8] stands for this setting: peptide region: H4 8-19, binder concentration: 1:2,000 dilution.
Setting [9] is: peptide region: H4 8-19, binder concentration: 1:10,000 dilution.
The mark [10] stands for this setting: peptide region: H4 1-13, peptide modifications: H4S1ph H4R3me2s, binder concentration: 1:2,000 dilution.
Setting [11] is: peptide region: H4 1-13, peptide modifications: H4S1ph H4R3me2s, binder concentration: 1:10,000 dilution.
Setting [12] is: peptide region: H4 1-13, peptide modifications: H4S1ph H4R3me1, binder concentration: 1:2,000 dilution.
[13] abbreviates: peptide region: H4 1-13, peptide modifications: H4S1ph H4R3me1, binder concentration: 1:10,000 dilution.
Setting [14] is: peptide region: H4 1-13, peptide modifications: H4S1ph H4K12ac, binder concentration: 1:2,000 dilution.
The mark [15] stands for this setting: peptide region: H4 1-13, peptide modifications: H4S1ph H4K12ac, binder concentration: 1:10,000 dilution.
The mark [16] stands for this setting: peptide region: H4 1-13, peptide modifications: H4S1ph, binder concentration: 1:2,000 dilution.
Setting [17] is: peptide region: H4 1-13, peptide modifications: H4S1ph, binder concentration: 1:10,000 dilution.
The mark [18] stands for this setting: peptide region: H4 8-19, peptide modifications: H4K8ac H4K12ac, binder concentration: 1:2,000 dilution.
[19] abbreviates: peptide region: H4 8-19, peptide modifications: H4K8ac H4K12ac, binder concentration: 1:10,000 dilution.
[20] abbreviates: peptide region: H4 1-13, peptide modifications: H4S1ph H4R3cit, binder concentration: 1:2,000 dilution.
The mark [21] stands for this setting: peptide region: H4 1-13, peptide modifications: H4S1ph H4R3cit, binder concentration: 1:10,000 dilution.
[22] abbreviates: peptide region: H4 1-13, peptide modifications: H4S1ph H4R3me2a, binder concentration: 1:2,000 dilution.
Setting [23] is: peptide region: H4 1-13, peptide modifications: H4S1ph H4R3me2a, binder concentration: 1:10,000 dilution.

± gives the standard deviation.

B1: H4 8-19 Kac G L G Kac G G A Kac R H R K (peptide)
chain: KGLGKGGAKRHRK
Consider B1, for which the “peptide microarray binding signal” value in test [1] (peptide region: H4 8-19, peptide modifications: H4K8ac H4K12ac H4K16ac, binder concentration: 500 nM) was 0.000476 ± 4.9e-06; in test [2] (peptide region: H4 8-19, peptide modifications: H4K8ac H4K12ac H4K16ac, binder concentration: 100 nM), 7.09e-05 ± 1.5e-06; in test [3] (setting [5]) it was 1.89e-05 ± 2.2e-07; in test [4] (setting [5]), 3.02e-05 ± 3.4e-07.

B2: H4 1-13 Sph G R G K G G Kac G L G K G (peptide)
chain: SGRGKGGKGLGKG
As to B2, the “peptide microarray binding signal” value in test [1] (peptide region: H4 1-13, peptide modifications: H4S1ph H4K8ac, binder concentration: 50 nM) turned out to be 0.00445 ± 0.00043; in test [1] (peptide region: H4 1-13, peptide modifications: H4S1ph H4K8ac, binder concentration: 500 nM), 0.0149 ± 0.0018; in test [2] (peptide region: H4 1-13, peptide modifications: H4S1ph H4K8ac, binder concentration: 10 nM), 0.00251 ± 3.8e-05; in test [2] (peptide region: H4 1-13, peptide modifications: H4S1ph H4K8ac, binder concentration: 100 nM), 0.00503 ± 0.00084; in test [3] (setting [6]), 0.000359 ± 1.8e-05; in test [3] (setting [7]) it was 0.000742 ± 1.3e-05. Also, the entries for the “peptide microarray binding signal” value in test [4] (setting [6]) and in test [4] (setting [7]) were 0.000332 ± 6.7e-06 and 0.000577 ± 6.2e-06, respectively.

B3: H4 8-19 K G L G K G G A K R H R K (peptide)
chain: KGLGKGGAKRHRK
As to B3, the “peptide microarray binding signal” value in test [1] (peptide region: H4 8-19, binder concentration: 50 nM) was found to be 0.00495 ± 5.5e-05; in test [1] (peptide region: H4 8-19, binder concentration: 500 nM) it was 0.0131 ± 0.0015; in test [2] (peptide region: H4 8-19, binder concentration: 10 nM), 0.00466 ± 0.00021; in test [2] (peptide region: H4 8-19, binder concentration: 100 nM), 0.0136 ± 0.0014; in test [3] (setting [8]), 0.000793 ± 4.3e-05; in test [3] (setting [9]), 0.00154 ± 3e-05. For the same molecule, the “peptide microarray binding signal” value turned out to be 0.000529 ± 1.3e-05 in test [4] (setting [8]) and 0.0011 ± 1.1e-05 in test [4] (setting [9]).

B4: H4 1-13 Sph G Rme2s G K G G K G L G K G (peptide)
chain: SGRGKGGKGLGKG
For B4, the “peptide microarray binding signal” value worked out at 0.0052 ± 0.0008 in test [1] (peptide region: H4 1-13, peptide modifications: H4S1ph H4R3me2s, binder concentration: 50 nM); 0.00852 ± 0.00024 in test [1] (peptide region: H4 1-13, peptide modifications: H4S1ph H4R3me2s, binder concentration: 500 nM); 0.00346 ± 0.00014 in test [2] (peptide region: H4 1-13, peptide modifications: H4S1ph H4R3me2s, binder concentration: 10 nM); 0.00865 ± 0.00015 in test [2] (peptide region: H4 1-13, peptide modifications: H4S1ph H4R3me2s, binder concentration: 100 nM); 0.00119 ± 0.0001 in test [3] (setting [10]); 0.0012 ± 1.2e-05 in test [3] (setting [11]). Further, the “peptide microarray binding signal” value in test [4] (setting [10]) amounted to 0.000408 ± 1.8e-05; in test [4] (setting [11]), 0.000923 ± 9.6e-06.

B5: H4 1-13 Sph G Rme G K G G K G L G K G (peptide)
chain: SGRGKGGKGLGKG
On to B5, for which the “peptide microarray binding signal” value is 0.00467 ± 0.00075 in test [1] (peptide region: H4 1-13, peptide modifications: H4S1ph H4R3me1, binder concentration: 50 nM); 0.0107 ± 0.00059 in test [1] (peptide region: H4 1-13, peptide modifications: H4S1ph H4R3me1, binder concentration: 500 nM); 0.00149 in test [2] (peptide region: H4 1-13, peptide modifications: H4S1ph H4R3me1, binder concentration: 10 nM); 0.00276 ± 6.8e-05 in test [2] (peptide region: H4 1-13, peptide modifications: H4S1ph H4R3me1, binder concentration: 100 nM); 0.000132 ± 1.5e-06 in test [3] (setting [12]); 0.000742 ± 1.3e-05 in test [3] (setting [13]). Besides, the “peptide microarray binding signal” value came out at 0.000347 ± 7e-06 in test [4] (setting [12]) and 0.000577 ± 1.2e-05 in test [4] (setting [13]).

B6: H4 1-13 Sph G R G K G G K G L G Kac G (peptide)
chain: SGRGKGGKGLGKG
In the case of B6, the “peptide microarray binding signal” value in test [1] (peptide region: H4 1-13, peptide modifications: H4S1ph H4K12ac, binder concentration: 50 nM) turned out to be 0.00392 ± 0.00035; in test [1] (peptide region: H4 1-13, peptide modifications: H4S1ph H4K12ac, binder concentration: 500 nM), 0.0105 ± 0.00038; in test [2] (peptide region: H4 1-13, peptide modifications: H4S1ph H4K12ac, binder concentration: 10 nM), 0.00269 ± 6.6e-05; in test [2] (peptide region: H4 1-13, peptide modifications: H4S1ph H4K12ac, binder concentration: 100 nM) it was 0.00893 ± 0.00049; in test [3] (setting [14]), 0.000378 ± 1e-05; in test [3] (setting [15]), 0.000742 ± 1.3e-05. Moreover, the “peptide microarray binding signal” value in test [4] (setting [14]) was found to be 0.000649 ± 0.00018; in test [4] (setting [15]), 0.00075 ± 7.9e-06.

B7: H4 1-13 Sph G R G K G G K G L G K G (peptide)
chain: SGRGKGGKGLGKG
As to B7, the “peptide microarray binding signal” value in test [1] (peptide region: H4 1-13, peptide modifications: H4S1ph, binder concentration: 50 nM) worked out at 0.00608 ± 0.0013; in test [1] (peptide region: H4 1-13, peptide modifications: H4S1ph, binder concentration: 500 nM), 0.0121 ± 0.00045; in test [2] (peptide region: H4 1-13, peptide modifications: H4S1ph, binder concentration: 10 nM) it was 0.00328 ± 0.00014; in test [2] (peptide region: H4 1-13, peptide modifications: H4S1ph, binder concentration: 100 nM) it was 0.0039 ± 0.00041; in test [3] (setting [16]), 0.00111 ± 0.00012; in test [3] (setting [17]) it was 0.00131 ± 2.6e-05. The figures for the “peptide microarray binding signal” value in test [4] (setting [16]) and in test [4] (setting [17]) were 0.000362 ± 6.3e-06 and 0.00075 ± 7.9e-06, respectively.

B8: H4 8-19 Kac G L G Kac G G A K R H R K (peptide)
chain: KGLGKGGAKRHRK
B8: the “peptide microarray binding signal” value was found to be 0.000251 ± 1.2e-05 in test [1] (peptide region: H4 8-19, peptide modifications: H4K8ac H4K12ac, binder concentration: 50 nM); 0.000143 ± 2.7e-06 in test [1] (peptide region: H4 8-19, peptide modifications: H4K8ac H4K12ac, binder concentration: 500 nM); 0.00567 ± 0.0013 in test [2] (peptide region: H4 8-19, peptide modifications: H4K8ac H4K12ac, binder concentration: 10 nM); 0.000496 in test [2] (peptide region: H4 8-19, peptide modifications: H4K8ac H4K12ac, binder concentration: 100 nM); 0.000113 in test [3] (setting [18]); 0.00165 ± 0.00042 in test [3] (setting [19]). The “peptide microarray binding signal” value in test [4] (setting [18]) stood at 6.04e-05 ± 6.8e-07; in test [4] (setting [19]) it was 5.77e-05 ± 6.6e-07.

B9: H4 1-13 Sph G Rcit G K G G K G L G K G (peptide)
chain: SGRGKGGKGLGKG
B9: the “peptide microarray binding signal” value amounted to 0.00335 ± 0.00024 in test [1] (peptide region: H4 1-13, peptide modifications: H4S1ph H4R3cit, binder concentration: 50 nM); 0.00524 ± 0.00019 in test [1] (peptide region: H4 1-13, peptide modifications: H4S1ph H4R3cit, binder concentration: 500 nM); 0.00281 ± 4.1e-05 in test [2] (peptide region: H4 1-13, peptide modifications: H4S1ph H4R3cit, binder concentration: 10 nM); 0.00418 ± 0.0002 in test [2] (peptide region: H4 1-13, peptide modifications: H4S1ph H4R3cit, binder concentration: 100 nM); 0.000378 ± 3.9e-06 in test [3] (setting [20]); 0.000685 ± 7.2e-06 in test [3] (setting [21]). Moreover, the “peptide microarray binding signal” value in test [4] (setting [20]) turned out to be 0.000136; in test [4] (setting [21]), 0.00121 ± 0.00012.

B10: H4 1-13 Sph G Rme2a G K G G K G L G K G (peptide)
chain: SGRGKGGKGLGKG
With B10, the “peptide microarray binding signal” value in test [1] (peptide region: H4 1-13, peptide modifications: H4S1ph H4R3me2a, binder concentration: 50 nM) was 0.00605 ± 0.001; in test [1] (peptide region: H4 1-13, peptide modifications: H4S1ph H4R3me2a, binder concentration: 500 nM), 0.0165 ± 0.0018; in test [2] (peptide region: H4 1-13, peptide modifications: H4S1ph H4R3me2a, binder concentration: 10 nM) it was 0.00334 ± 4.8e-05; in test [2] (peptide region: H4 1-13, peptide modifications: H4S1ph H4R3me2a, binder concentration: 100 nM), 0.00794 ± 0.0014; in test [3] (setting [22]) it was 0.00225 ± 0.00023; in test [3] (setting [23]), 0.00194 ± 6.3e-05. Besides, the “peptide microarray binding signal” value in test [4] (setting [22]) worked out at 0.000982 ± 4.2e-05; in test [4] (setting [23]), 0.00104 ± 1.1e-05.

The values are drawn from the supplement of paper PMC4022240.
